The text below walks through data of PubChem BioAssay (NCATS).

The nature of assay [1]: P-glycoprotein substrates identified in KB-8-5-11 adenocarcinoma cell line, qHTS therapeutic library screen (AID 1346987). Further: nearly all actives have a fitted effect of over 65% in size. In outline:
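In this qHTS, P-gp-rich KB-8-5-11 cells received library compounds across a concentration range. Viability was quantified by luminescence after 72 h at 37 degree C.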

The test system of assay [2] is Zika virus NS2B-NS3 protease (unlinked complex). The assay is described as follows: Primary screen GU Rhodamine qHTS for Zika virus inhibitors: Unlinked NS2B-NS3 protease assay (AID 1347159). Further: nearly all actives have a fitted effect of over 60% in size. Further: potency means the concentration at half of the fitted maximal effect. A digest of the protocol: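 In dose–response format, inhibition of unlinked protease (25 nM) was measured with 1.5 microM bis-peptide Rhodamine110 substrate. Aprotinin served as the intraplate control.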
In general terms: In qHTS, concentration-response curves come from the screen itself.

Assay [3] deals with Zika virus NS2B-NS3 protease (linked construct). The assay is described as follows: Primary screen NINDS Rhodamine qHTS for Zika virus inhibitors (AID 1347160). Further: nearly all actives have a fitted effect of over 55% in size. Further: potency means the concentration at half of the fitted maximal effect. In outline: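 Each compound, titrated, sat 15 min with 25 nM linked protease before 1.5 microM Rhodamine110 substrate went in. Fluorescence gain over the next 15 min, in pH 8.0 Tris with Tween 20, gave Hill-fitted curves.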

Records with an inconclusive call do not appear. Activity calls are given as the source filed them. The call rests on the fitted dose curve; in most records, active means well fitted curve in the direction sought with a large enough effect; inconclusive means small, poorly fitted or top-dose-only effect, or another doubt; inactive means no such curve, though single readings can be large; an effect the other way counts as inactive or inconclusive.

In the case of `C=CC1(C)CC=C2C(CCC3C(C)(C(=O)O)CCCC23C)C1` (stereo not drawn), in assay [1], the Potency result is “inactive”. The Potency in assay [2] was 5.62 µM (active); in assay [3], 14.1 µM (active).

For the molecule `COc1cc(C2OCC3(O)C(c4ccc(O[C@@H]5O[C@H](CO)[C@@H](O)[C@H](O)[C@H]5O)c(OC)c4)OCC23O)ccc1O` (stereo partly drawn), the Potency result in assay [1], in assay [2] and in assay [3] was “inactive” in each case.

On to `C=C1CC[C@@H]2[C@@](C)(CO[C@@H]3O[C@H](CO)[C@@H](O)[C@H](O)[C@H]3O)[C@H](O)CC[C@@]2(C)[C@@H]1CC/C(C)=C/CO[C@@H]1O[C@H](CO)[C@@H](O)[C@H](O)[C@H]1O`, for which the Potency result in assay [1], in assay [2] and in assay [3] was “inactive” in each case.

Take `O=C(Nc1ccc(N2CCC(C(=O)N3CCOCC3)CC2)cc1)c1cnc(Oc2ccccc2)nc1`: the Potency entry in assay [1], in assay [2] and in assay [3] was “inactive” in each case.

Regarding `C=C(C(=O)O)[C@@H]1CC[C@@]2(C)CCC[C@@](C)(O)[C@@H]2C1`, the Potency result in assay [1], in assay [2] and in assay [3] was “inactive” throughout.

`C/C(CO)=C1/CCC23COC(C2)C(O)(C(=O)O)CCC13` (stereo not drawn): the Potency entry in assay [1], in assay [2] and in assay [3] was “inactive” throughout.

In the case of `CC1C2=CC(=O)OC2(O)CC2C1C(OC(=O)c1ccccc1)C(OC(=O)c1ccccc1)C1(O)C2(C)CCC(O)C1(C)C(=O)O` (stereo not drawn), the Potency result in assay [1], in assay [2] and in assay [3] was “inactive” each time.

Regarding `COc1cncc(C#Cc2ccccn2)c1`, the Potency entry in assay [1], in assay [2] and in assay [3] was “inactive” in each case.

Consider `CC1=C2C[C@H]3OC(=O)[C@H](O)[C@@]4(O)[C@@H](C)[C@@H](O)[C@H](O)C([C@@]2(C)[C@H](O)[C@@H](O)C1)[C@@]34C` (stereo partly drawn), for which the Potency entry in assay [1], in assay [2] and in assay [3] was “inactive” throughout.

Take `Cc1ccc(-c2c(-c3nn(C)c4ncnc(N5CCC(N6CCCCC6)C5)c34)cnn2C)cc1` (stereo not drawn): the Potency entry in assay [1], in assay [2] and in assay [3] was “inactive” in each case.

On to `Cc1cc(-c2nncc3c(C(C)(C)C)c(OCc4ncnn4C)nn23)no1`, for which the Potency result in assay [1], in assay [2] and in assay [3] was “inactive” throughout.

As for `COc1cc(O)c2c(c1)C1(OC2=O)C(C)=CC(=O)C1O` (stereo not drawn), the Potency result in assay [1], in assay [2] and in assay [3] was “inactive” in each case.

With `COC1OC(O)C2(CCC3(O2)C(C)CC2OC(=O)C4(C)CCCC3(C)C24)C1O` (stereo not drawn), the Potency result in assay [1], in assay [2] and in assay [3] was “inactive” each time.

As for `CC(O)C(O)/C=C/C=C/C(=O)O[C@@H]1C=C(C(=O)O)[C@](O)(CO)[C@@]2(C)CCCC(C)(C)[C@H]12` (stereo partly drawn), the Potency entry in assay [1], in assay [2] and in assay [3] was “inactive” throughout.

As for `COc1ccc(Oc2c(Cl)cnn(C3c4ccccc4-c4ccccc43)c2=O)cc1`, the Potency entry in assay [1], in assay [2] and in assay [3] was “inactive” in each case.

As to `CC1CC(=O)C2C(O)(C1)CC(O)C13OC1c1c(O)cccc1C(=O)C23O` (stereo not drawn), the Potency result in assay [1], in assay [2] and in assay [3] was “inactive” throughout.

With `COC(=O)CCC1(C)C(C(C)(C)O)C(O)CC2(C)Oc3c(C)c4c(c(OC)c3CC21)C(=O)OC4` (stereo not drawn), the Potency entry in assay [1], in assay [2] and in assay [3] was “inactive” in each case.

Take `COc1cccc2c1c(O)c(C(=O)N(C)c1ccc(C(F)(F)F)cc1)c(=O)n2C`: the Potency result in assay [1], in assay [2] and in assay [3] was “inactive” throughout.

Consider `O=C(NC/C=C/CN1CCN(c2cccc(Cl)c2Cl)CC1)c1ccc(-c2ccccn2)cc1`, for which the Potency entry in assay [1], in assay [2] and in assay [3] was “inactive” in each case.

Take `COc1c2c(c(C)c3c1C(=O)OC3)OC1(C)CC(O)C34OC(OC)(CC(O)C3(C)C1C2)OC4(C)C` (stereo not drawn): the Potency entry in assay [1], in assay [2] and in assay [3] was “inactive” in each case.

Consider `C=C1CC[C@@H]2C(C)(C)CCC[C@@]2(C)[C@@H]1CC/C(=C/C(=O)OC)COC(C)=O`, for which the Potency entry in assay [1], in assay [2] and in assay [3] was “inactive” each time.
